Screens: PubChem BioAssay, National Center for Advancing Translational Sciences (NCATS)
IDH1 R132H inh – qHTS for Inhibitors of mutant isocitrate dehydrogenase 1 (IDH1): qHTS. Isocitrate dehydrogenase [NADP] cytoplasmic (Homo sapiens), O75874. IDH1-R132H enzyme, NADPH consumption, diaphorase/resazurin fluorescence. Potency, µM (top dose mostly 76.6 µM), without a hit: at the top dose activity change, negative = inhibition, hits mostly inhibitors. 0.093% of 390,000 active. AID 602179, 2012; also: potency is read from the fitted curve at half-maximal effect; % is scaled to controls: 0 for no effect and ±100 for the full control effect; nearly all actives have a fitted effect of over 65% in size
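IDH1-R132H (0.5 ug/mL dispensed) in pH 7.5 Tris buffer was preincubated 30 min with compound, then given a substrate mix of 0.016 mM NADPH and 2 mM alpha-KG for 80 min at room temperature; remaining NADPH was read by diaphorase/resazurin fluorescence.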
GLP1R ag – qHTS of GLP-1 Receptor Agonists; HEK293 GLP-1R CRE-luciferase, luminescence, 4-6 h; cells express a hypersensitive GLP-1R form; Glucagon-like peptide 1 receptor (Homo sapiens), P43220; Potency, µM (top dose mostly 45.6 µM), for inactives: at the top dose activation, hits mostly activators; AID 624172, 2012; 0.007% of 380,000 active; also: potency is read from the fitted curve at half-maximal effect; % of control where 0% means no effect
Target sequence (P43220 whole entry, looked up): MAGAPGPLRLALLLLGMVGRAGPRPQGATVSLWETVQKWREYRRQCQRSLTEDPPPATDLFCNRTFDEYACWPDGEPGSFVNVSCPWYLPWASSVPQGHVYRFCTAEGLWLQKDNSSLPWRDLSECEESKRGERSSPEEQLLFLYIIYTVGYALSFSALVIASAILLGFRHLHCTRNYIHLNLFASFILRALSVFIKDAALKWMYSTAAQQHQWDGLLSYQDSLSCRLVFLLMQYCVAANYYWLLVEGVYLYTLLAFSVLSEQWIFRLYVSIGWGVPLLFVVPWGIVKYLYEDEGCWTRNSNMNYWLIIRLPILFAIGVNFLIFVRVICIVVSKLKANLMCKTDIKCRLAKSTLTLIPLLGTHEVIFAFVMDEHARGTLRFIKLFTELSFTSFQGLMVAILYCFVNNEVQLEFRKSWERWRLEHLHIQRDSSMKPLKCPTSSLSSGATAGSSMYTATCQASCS
LDHA inh – qHTS assay for inhibitors of human lactate dehydrogenase | L-lactate dehydrogenase A chain (Homo sapiens), P00338 | purified LDHA, NADH/diaphorase-resazurin fluorescence; stronger effect = lower value | activity change, % (values are at about 110 or 230 µM) | 0.15% of 480,000 active | AID 1347041, 2019; in the data active = activity change below about -30%; inconclusive = mostly about -25% to -30%;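 also: plate controls were DMSO wells for no effect and wells without enzyme for full effect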
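Enzyme activity of human lactate dehydrogenase 5 (2 nM; 0.06 mM NADH, 0.2 mM pyruvate, 5 min, RT) is measured via a resazurin/diaphorase fluorescence readout of residual NADH.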
HEK293 tox – qHTS of GLP-1 Receptor Inverse Agonists: Cytotox Screen | Potency, µM (titrated, usually from 38.3 µM), for the others: at the top dose activity change, negative = inhibition, most hits filed as inhibitors | HEK293 cAMP-luciferase reporter cells, luminescence, 24 h | 0.13% of 410,000 active;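 also: loss of luciferase light is scored as toxicity; potency is read from the fitted curve at half-maximal effect; % is scaled to controls: 0 for no effect and ±100 for the full control effect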
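Luminescence readout: signal drop marks cytotoxicity. Plated cells grew 12 h at 37 °C, 5% CO2, received 23 nL compound for 24 h, then got luciferase reagent, read after 12 min at RT.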
PTHR1 ag – qHTS for PTHR1 Agonists: Primary Screen; Parathyroid hormone/parathyroid hormone-related peptide receptor (Homo sapiens), Q03431; HEK293 GP2 PTHR1 cells, GloSensor cAMP luminescence, 1 h; Potency, µM (top dose mostly 115 µM), for the others: at the highest dose activation, actives largely listed as activators; 0.075% of 410,000 active; AID 743266, 2014; also: potency is read from the fitted curve at half-maximal effect; nearly all actives have a fitted effect of over 55% in size
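HEK-293-derived GP2 cells expressing PTHR1 and a GloSensor cAMP reporter, 3,000/well, plated overnight, given luciferin plus IBMX (each 0.5 mM as added) for 1 h at 37 °C, then compound for 1 h at 37 °C. Luminescence was read after 15 min at room temperature.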
GLP1R inv ag – qHTS of GLP-1 Receptor Inverse Agonists (Inhibition Mode); AID 624417, 2012; Potency, µM (series often up to 38.3 µM), for the others: at the top dose activity change, negative = inhibition, usual class: inhibitors; HEK293 GLP-1R CRE-luciferase, luminescence, 24 h; GLP-1R form is constitutively active; 1.6% of 410,000 active; Glucagon-like peptide 1 receptor (Homo sapiens), P43220; also: potency is read from the fitted curve at half-maximal effect; % is scaled to controls: 0 for no effect and ±100 for the full control effect; nearly all actives have a fitted effect of over 55% in size
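Cells are plated, allowed 12 hours at 37 deg C, then treated with compounds for 24 hr before luciferase detection reagent is added and luminescence is read after 12 min at room temperature. The HEK293 line carries constitutively active GLP-1R with a cAMP-responsive reporter.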
* marks the source's active call; other numbers are inactive results; i = inactive; ? = inconclusive; / = no result shown; [ ] = another dose, or the depositor's remark. The list is not random: actives were taken first. Their share in the collection is about 1.7%. Unless noted, calls follow the shape of the dose curve; as a rule, active = well fitted curve in the direction sought with a large enough effect; inconclusive = small, poorly fitted or top-dose-only effect, or another doubt; inactive = no such curve, though single readings can be large; an effect the other way counts as inactive or inconclusive.

SMILES	IDH1 R132H inh	GLP1R ag	LDHA inh	HEK293 tox	PTHR1 ag	GLP1R inv ag
CCOc1ccc(OCc2ccc(C(=O)NN=Cc3ccc[nH]3)cc2)cc1	3%	-17%	-4	2.2µM*	-18%	?
CCCC(CCC)=NNC(=S)NC1CCCCC1	/	/	-1	/	/	/
Cc1ccc(-n2nnc(C(=O)NC3CCCCCC3)c2C)cc1C	/	/	4	/	/	/
CN(Cc1cnn(-c2ccccc2)c1)C(=O)c1nn(C)c(=O)c2ccccc12	/	/	12	/	/	/
CC1(C)C(=O)N(OCc2ccccc2)C(C)(C)C(=O)N1OCc1ccccc1	5%	1%	-1	-4%	-29%	10µM*
O=C(Nc1ccc2oc(=O)ccc2c1)c1ccc(Cl)cc1	/	/	-4	/	/	/
O=C1c2cc(Br)ccc2N(Cc2ccc(Br)cc2)S(=O)(=O)C1c1cc(Cl)c(Cl)cc1[N+](=O)[O-] (stereo unspecified)	-4%	-5%	-43*	-10%	-60%	?
CCOC(=O)c1c(C)[nH]c(C(=O)OCC(=O)N2c3ccccc3CC2C)c1C (stereo unspecified)	3%	-1%	-6	-17%	-14%[57.5 µM]	8.9µM*
Cc1ccc(NC(=S)/C(C#N)=C2/Nc3ccccc3S2)cc1	-6%	-2%	-20	?	-19%	4µM*
C/C(=N\NC(=O)c1ccc(Br)cc1)C1C(=O)c2ccccc2C1=O	4%	-8%	-4	10µM*	-43%	?
CCc1ccc(C(=O)COC(=O)COc2ccc(Cl)c(C)c2)cc1	/	/	1	/	/	/
NC(=S)NN=C1CCC(C2CCCCC2)CC1 (stereo unspecified)	7%	14%	-7	?	-13%	2.2µM*
COc1ccccc1C(=O)NNC(=O)c1cccc(O)c1	-1%	-3%	-9	0%	-26%	?
COc1c(OC(C)=O)ccc(/C=C/c2ccc3cccc(OCc4ccccc4)c3n2)c1[N+](=O)[O-]	2%	-13%	-1	?	i	5µM*
CC1CC(C)(C)N(C(=O)CN2CCN(C)CC2)c2ccccc21 (stereo unspecified)	4%	-2%	-35*	8%	i	5%
Cc1nccn1C(c1ccccc1)c1ccccc1	-5%	13%	-34*	-8%	i	-23%
CCN(CC)CCCn1c2c(c(SCC(=O)Nc3ccc(C)c(F)c3)nc1=O)CCC2	2%	1%	0	6%	-34%	10µM*
O=C(NNc1cccc(Cl)n1)c1cccnc1Cl	5%	-3%	-1	3%	-21%	0%
S=C(Nc1ccccn1)c1ccccn1	3%	-17%	-2	1µM*	-17%	0.89µM*
C/C(=N\NC(=S)Nc1c(C)cccc1C)c1cc2ccccc2o1	-5%	3%	2	0%	-18%	?
COc1ccc(NC(=O)/C=C/c2cc(Br)ccc2OC)cc1	3%	-15%	-3	6%	-8%[57.5 µM]	?
[Cl][In]([Cl])[Cl]	/	10%	-80*	/	/	/
Cc1ccc(CCNC(=O)c2sc3ncccc3c2-n2c(C)ccc2C)cc1	2%	/	-2	-5%	-33%	11µM*
COc1nc(C)cc(C)c1S(=O)(=O)c1ccccc1C	3%	0%	-1	0%	i	?
Clc1cccc(Nc2nc(NC3CCCC3)nc3c2cnn3-c2ccccc2)c1	/	/	4	/	/	/
SMILES	IDH1 R132H inh	GLP1R ag	LDHA inh	HEK293 tox	PTHR1 ag	GLP1R inv ag
COCCNC(=S)N/N=C(\C)c1ccccc1O	1%	10%	1	-91%	i	?
CC(C)c1ccc(CNC(=O)Nc2ccccc2Cl)cc1	/	/	8	/	/	/
Cc1ccccc1NC(=O)c1nnn(-c2ccc3c(c2)OCCO3)c1N	4%	9%	-4	-8%	-32%	-11%
COc1ccc(NC(=S)N/N=C/c2ccc(F)cc2)cc1OC	6%	0%	-8	5.6µM*	-20%	?
O=C(CCSc1ccc(F)cc1)Nc1ccc(N2CCOCC2)cc1	/	/	1	/	/	/
c1ccc(-n2nnnc2SCc2nc3ccccc3[nH]2)cc1	/	/	-15	/	/	/
COc1ccc(Cn2c(SCC(=O)N3CCN(c4ccc(F)cc4)CC3)nc3ccccc32)cc1	-6%	/	-8	-10%	i	-21%
CN(C)CCNC(=O)c1cc2c(s1)-c1ccc(Cl)cc1SC2	8%	-9%	-2	?	2%	13µM*
CCN(CC)C(=O)CSc1nc2ccsc2c(=O)n1C	/	/	-1	/	/	/
CCn1nc(C)c2c(-c3ccccc3)cc(=O)n(C(C)C(=O)Nc3cccc(F)c3)c21 (stereo unspecified)	11%	/	3	0%	i	7.9µM*
CCC(CC)COC(=O)C(C#N)c1nc2ccccc2nc1N1CCN(C)CC1 (stereo unspecified)	/	/	2	/	/	/
COc1ccc(C(=O)c2c(C(F)(F)F)oc3c2C(=O)c2ccccc2C3=O)cc1	14%	-34%	19	-18%	-2%	7.1µM*
COc1ccc(-c2nc(CN3CCN(Cc4ccccc4)CC3)c(C)o2)cc1	-6%	7%	-11	-10%	-5%	?
CC(C)c1onc(C(=O)N2CCN(C(c3ccccc3)c3ccccc3)CC2)c1[N+](=O)[O-]	-11%	-3%	-1	27%	-16%	2.5µM*
COC(=O)c1[nH]c2cc(C)ccc2c1NC(=O)CN1CCN(c2ccccc2OC)CC1	1%	-2%	-2	-18%	-18%[57.5 µM]	3.2µM*
Cc1ccc(C(CC(=O)NCCCN(C)C)c2ccc(OC(C)C)cc2)cc1 (stereo unspecified)	5%	8%	-4	-17%	i	11µM*
